Source: PubChem BioAssay (The Scripps Research Institute Molecular Screening Center)
hcDAF12 agonist: H. contortus DAF-12 nuclear receptor activators, primary screen, cell-based, luminescence, HEK293, lit1-tk-luc reporter; HEK293 hcDAF-12 lit1-tk-luc reporter; 0% DMSO, 100% Δ7-dafachronic acid; activation, % at 6.8 µM; 1.4% of 370,000 active;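 active means activation above the mean of all tested compounds plus 3 SD, cut at about 5.5% in these data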;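 further: 100% = response to 3 µM Δ7-dafachronic acid high control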
ssDAF12 agonist: S. stercoralis DAF-12 nuclear receptor activators, primary screen, cell-based, luminescence, HEK293, GRIP1 co-expression, lit1-tk-luc; HEK293 ssDAF-12/GRIP1 lit1-tk-luc reporter; % of 3 µM dafachronic acid response; activation, % at 6.8 µM; 1% of 370,000 active; AID 652126, 2013;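 active means activation above the mean over all tested compounds plus 3 SD, cut at about 0.9% in these data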;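 further: 0% = DMSO-only wells and 100% = 3 µM delta7-dafachronic acid wells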
DAX1 inh-1: DAX1 (NR0B1) inhibitors, primary screen, cell-based, HEK293, Gal4-DAX1, luciferase luminescence; HEK293 Gal4-DAX1 luciferase reporter; inhibition, % at 6.75 µM; 0.99% of 340,000 active;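 active means inhibition above the mean over all tested compounds plus 3 SD, cut at about 4.2% in these data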;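 further: 0% = DAX1-transfected cells with DMSO and 100% = empty-vector control cells with DMSO; inhibition shows as a rise in luminescence from relieved DAX1 repression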
Target sequence (P51843 207-470 limits assumed): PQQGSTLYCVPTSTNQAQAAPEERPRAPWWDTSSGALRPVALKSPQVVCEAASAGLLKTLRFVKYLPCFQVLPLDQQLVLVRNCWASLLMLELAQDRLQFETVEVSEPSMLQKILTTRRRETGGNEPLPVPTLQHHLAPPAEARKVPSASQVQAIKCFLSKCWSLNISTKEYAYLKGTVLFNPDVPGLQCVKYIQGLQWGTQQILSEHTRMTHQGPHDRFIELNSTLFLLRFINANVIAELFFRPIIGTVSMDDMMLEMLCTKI
hgDAF-12 ag: H. glycines DAF-12 receptor agonists, primary screen, cell-based, luminescence, HEK293, GAL4 fusion, UAS-luciferase; Nuclear hormone receptor DAF-12 (Heterodera glycines), GAL4 fusion; HEK293 GAL4-hgDAF12 UAS-luciferase reporter, agonist luminescence; normalized to butyrate control; activation, % at 6.8 µM; 1.8% of 370,000 active; AID 687014, 2013;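 active means activation above a cutoff set at the mean of all screened compounds plus 3 SD, cut at about 10% in these data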;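 further: 0% = DMSO wells and 100% = sodium butyrate wells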
DAX1 inh-2: DAX1 (NR0B1) inhibitors on StAR promoter, primary screen, cell-based, luminescence, SF-1 (NR5A1), full-length DAX-1; HEK293T StAR-luciferase reporter, SF-1/DAX-1 repression relief; inhibition, % at 6.8 µM; 1.1% of 370,000 active; AID 652010, 2013;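 active means inhibition above the mean over all tested compounds plus 3 SD, cut at about 3.6% in these data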;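 further: 0% = DAX-1 cells with DMSO and 100% = cells lacking DAX-1 with DMSO; higher inhibition means more luminescence from relief of DAX-1 repression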
* = called active by the depositor; . = not tested or not shown. Only some compounds are listed: those with a hit (about 4.1% of all), similar ones and a draw of the others.

SMILES | hcDAF12 agonist | ssDAF12 agonist | DAX1 inh-1 | hgDAF-12 ag | DAX1 inh-2
Cc1csc(NC(=O)CSc2nc3sc(C)c(C)c3c(=O)[nH]2)n1 | 0 | -1 | 0 | 3 | 2
COC(=O)C1=C(CS(=O)(=O)c2cc(OC)ccc2OC)NC(=O)NC1c1ccc(O)c(OC)c1 (configuration not stated) | 0 | -1 | 1 | 0 | 0
O=C(Cc1ccc(Cl)cc1)Nc1ccc(S(=O)(=O)Nc2cnc3ccccc3n2)cc1 | 0 | -1 | 3 | -1 | 0
C[C@H]1CN([C@@H](C)CO)C(=O)CCCn2cc(nn2)CO[C@@H]1CN(C)C(=O)NC1CCCCC1 | 0 | -1 | . | 1 | 4.1*
O=C(CN1CCc2ccccc2C1)Nc1ccc(F)cc1 | -1 | -1 | 4.2* | 1 | 0
Cc1nc2ccccc2n1C(=O)c1ccc(Cl)cc1[N+](=O)[O-] | 5.8* | -1 | 0 | -1 | 0
O=C(CN1CCCCCC1)Nc1cccc(NC(=O)CN2CCCCCC2)c1 | -2 | -2 | 4.5* | -1 | 0
COC(=O)c1ccc2nc(-c3ccc(Cl)cc3)c(Cc3ccccc3OC)n2c1 | -1 | -1 | . | 0 | 0
CC(C)NC(=O)C1C(c2ccc(C(F)(F)F)cc2)=Nc2ccccc2N1C(=O)c1ccccc1 (configuration not stated) | 4 | 1.5* | . | 6 | 3
c1cn2cc(CSC3CCCCC3)nc2s1 | 2 | 1 | 2 | 13* | 2
Cc1ccc(-c2cc(C(=O)NC3=NCCS3)c3ccccc3n2)cc1C | 4 | 0 | 0 | 11* | 1
COc1ccccc1NC(=O)COC(=O)Cc1c[nH]c2ccccc12 | 6.3* | 0 | 0 | 1 | 1
CCCCNC(=O)c1ccc2nc(CC)c(N(CC)CCN(C)C)n2c1 | 0 | 0.9* | . | 2 | 1
O=C(c1cc2cc(Br)ccc2[nH]1)N1CCc2ccccc21 | 4 | 1 | 1 | 4 | 0
CSc1nsc(SCC(=O)Nc2ccccc2C(=O)O)n1 | 3 | 1.1* | 0 | 0 | 0
O=C1/C(=C/c2ccco2)CCc2ccccc21 | 6.2* | -1 | 1 | 9 | 1
CN(C)c1cccc(C(=O)NC2CCCCCC2)c1 | 2 | -1 | 1 | 9 | 2
CCOc1ccc(NC(=O)C(c2ccccn2)N(C(=O)CCl)c2ccc(OC)cc2)cc1 (configuration not stated) | 10* | 2.4* | 1 | 11* | 0
O=C(Nc1cccc2ccccc12)/C(Cl)=C/c1ccccc1 | 0 | 0 | 2 | 5 | 0
CN(C)c1ccc(Cl)cc1N | 0 | -1 | 5.3* | 0 | -1
Cc1ccn2c(C(=O)c3ccc(Cl)cc3)cnc2c1 | 5 | 0 | 1 | 13* | 3.9*
CCCC(=O)N(CCN1CCOCC1)c1nc2c(OCC)cccc2s1 | . | . | 0 | . | .
Cc1cc(Br)cn2c(Cc3ccccc3C(F)(F)F)c(-c3cccc(Br)c3)nc12 | -1 | -1 | . | -4 | -1
CC(C)=CCC/C(C)=C/CNCC(=O)N1c2ccccc2[C@]2(c3ccccc3)C[C@@H]3C(=O)N(C/C=C(\C)CCC=C(C)C)CC(=O)N3[C@H]12 | -1 | -1 | . | -1 | 0
C/C(=N/NC(=O)c1ccccn1)c1ccc(O)cc1 | 3 | 0 | 4.6* | 13* | 5.1*
SMILES | hcDAF12 agonist | ssDAF12 agonist | DAX1 inh-1 | hgDAF-12 ag | DAX1 inh-2
Cc1ccsc1C(=O)OCc1cc(=O)n2ccsc2n1 | 2 | 0.9* | 2 | 13* | 4.3*
O=C(OCc1cn(Cc2cccc(C(F)(F)F)c2)nn1)N1CCOCC1 | -3 | 0 | . | -1 | 0
Nc1nccnc1C(=O)N/N=C/c1ccco1 | 1 | -1 | 6.9* | 6 | 1
CCS(=O)(=O)N1Cc2ccccc2CC1C(=O)Nc1ccc(OC)c(OC)c1 (configuration not stated) | 0 | -1 | -2 | -2 | 0
Cc1nc2ccc(Br)cn2c1C(=O)N/N=C\c1ccccc1[N+](=O)[O-] | 6.2* | 0 | . | 10* | 0
O=C1CN(C(=O)CSc2ccc(-c3ccc(F)cc3)nn2)c2ccccc2N1 | -1 | -1 | -1 | 1 | 0
Cn1ccsc1=NC(=O)c1cccc(C#N)c1 | 0 | -1 | 4.5* | 3 | 0
COc1cccc(NC(=O)N2CCC(n3nnc4ccccc43)CC2)c1 | 0 | -1 | 0 | 1 | 0
COc1ccc(N(CC(=O)Nc2ccccc2C(=O)NCCc2ccccc2)S(C)(=O)=O)cc1OC | -3 | -2 | 0 | 1 | -1
CCN(CC)CCNC(=O)C1(c2ccccc2)CCCCC1 | 2 | -1 | 1 | -1 | 2
c1c2c(cc3sc(N4CCCCC4)nc13)OCO2 | 6.0* | 1 | -1 | 9 | 3
Cc1ccc(/C=N/c2sc3c(c2C#N)CCC3)s1 | 1 | -1 | 2 | -1 | 1
COC(=O)[C@]12C[C@H](CC(=O)N3CCCCC3)C(=O)N(Cc3cccc4ccccc34)C1=C[C@H](C1CCCC1)O[C@@H]2C | -4 | -2 | . | -6 | -1
CN(C)c1ccc(C(=O)Nc2ccc(CN3CCS(=O)(=O)CC3)cc2)cc1 | 0 | -2 | 1 | 4 | 1
COc1ccc(CN(C(=O)c2ccco2)c2ccccc2)cc1 | 5.9* | -1 | 0 | 0 | 0
COc1ccc(-c2cc(C(=O)NCc3cccnc3)no2)cc1 | -1 | -1 | 0 | 7 | 0
O=C1CCCCC1Sc1nnc(Nc2ccccc2)s1 (configuration not stated) | 1 | -1 | 4 | 11* | 2
Cc1ccc(NC(=O)N(C2=NCC(C)S2)c2ccccc2)cc1 (configuration not stated) | 1 | -1 | 2 | 7 | 1
Cc1nc2c(ccc3nc(NC(=O)c4ccc5c(c4)OCCO5)sc32)s1 | 2 | 0 | 2 | 7 | 3
CCC1(c2ccc(Cl)cc2)NC(=S)N(c2ccc(C)cc2)N1 (configuration not stated) | 6.2* | 1 | 0 | 11* | 1
O=C(NCCc1csc(-c2ccccc2)n1)c1c(F)cccc1F | -1 | -1 | -1 | 2 | 0
COc1ccc(N2CCN(C(=O)c3oc4ccccc4c3NC(=O)CCc3cc(OC)no3)CC2)cc1 | -3 | -2 | 0 | -1 | -1
c1ccc2c(c1)CNc1ccccc1-2 | -3 | 0 | 0 | -1 | 0
